Sampled rows, rich in hits. Any-hit rate of the full collection: about 7.3%.
SMN2 splice enh: qHTS Assay for Enhancers of SMN2 Splice Variant Expression; Potency, µM (series often up to 46.1 µM), for the others: at the top dose activity change, positive = activation, most hits filed as activators; HEK293 SMN2-luciferase splicing reporter, luminescence, 30-36 h; 210,000 tested, 2.8% active; note: % of control where 0% means no effect; nearly all actives have a fitted effect of over 55% in size
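HEK293 cells carry an SMN2 […]–luciferase reporter in which exon 7 inclusion puts luciferase in frame. Cells were plated 10-12 h before compound addition, then incubated 30-36 h at 37C. ONE-Glo luminescence was read; sodium butyrate at 4.5 mM final served as control.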
ELG1 genotoxic: qHTS screen for small molecules that induce genotoxicity in human embryonic kidney (HEK293T) cells expressing luciferase-tagged ELG1 | HEK293T ELG1-luciferase reporter, luminescence, 16 h | Potency, µM (top dose mostly 46 µM), inactives show at the top dose activity change, positive = activation, usual class: activators | 330,000 tested, 1.3% active | AID 504466, 2011; note: % of control where 0% means no effect; nearly all actives have a fitted effect of over 60% in size
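Screening used a luciferase reporter fused to human ELG1 in HEK293T cells. Luminescence was read on a CCD plate imager after 16 hr exposure and 30 min ONE-Glo incubation.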
Rab9 prom act: qHTS Assay for Rab9 Promoter Activators | Potency, µM (doses to about 9.22 µM), for inactives: top-dose activation, negative = inhibition, usual class: activators | 320,000 tested, 2.8% active | AID 485297, 2010 | Huh7 Rab9 promoter-luciferase reporter, luminescence, 24 h; note: % of control where 0% means no effect; nearly all actives have a fitted effect of over 60% in size
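Cell-based reporter: Huh7 stable for Rab9 promoter-driven luciferase, plated in reduced-serum medium with 10% FBS at 1500 cells/well, compound-treated 24 h at 37 °C, luminescence read after 10 min reagent.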
KinaseGlo FLuc: Counterscreen for Luciferase (Kinase-Glo TM) Inhibition | Kinase-Glo luciferase, ATP luminescence, 8 min | Potency, µM (series often up to 38.3 µM), inactives show at the highest dose activity change, negative = inhibition, usual class: inhibitors | Luciferin 4-monooxygenase (Photuris pensylvanica), Q27757 | 200,000 tested, 0.28% active; note: % is set by controls: 0 for no effect and ±100 for the full control effect; nearly all actives have a fitted effect of over 60% in size
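Kinase-Glo luciferase light output from ATP and luciferin was measured with 10 uM ATP, within the enzyme's linear range. Buffer: 50 mM imidazole pH 7.2, 50 mM KCl, 7 mM MgCl2, 0.01% Tween 20, 0.05% BSA; luminescence read after 8 min at ambient temperature.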
FLuc counter: qHTS profiling assay for firefly luciferase inhibitor/activator using purifed enzyme and Km concentrations of substrates (counterscreen for miR-21 project). Luciferin 4-monooxygenase (Photinus pyralis), P08659. purified FLuc, Km substrates, luminescence inhibition. Potency, µM (titrated, usually from 57.5 µM), for the others: top-dose activity change, negative = inhibition, hits mostly inhibitors. 360,000 tested, 6.9% active;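 note: plate controls were vehicle for no effect and reference inhibitor for full effect; nearly all actives have a fitted effect of over 55% in size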
Target sequence (P08659 whole entry, looked up): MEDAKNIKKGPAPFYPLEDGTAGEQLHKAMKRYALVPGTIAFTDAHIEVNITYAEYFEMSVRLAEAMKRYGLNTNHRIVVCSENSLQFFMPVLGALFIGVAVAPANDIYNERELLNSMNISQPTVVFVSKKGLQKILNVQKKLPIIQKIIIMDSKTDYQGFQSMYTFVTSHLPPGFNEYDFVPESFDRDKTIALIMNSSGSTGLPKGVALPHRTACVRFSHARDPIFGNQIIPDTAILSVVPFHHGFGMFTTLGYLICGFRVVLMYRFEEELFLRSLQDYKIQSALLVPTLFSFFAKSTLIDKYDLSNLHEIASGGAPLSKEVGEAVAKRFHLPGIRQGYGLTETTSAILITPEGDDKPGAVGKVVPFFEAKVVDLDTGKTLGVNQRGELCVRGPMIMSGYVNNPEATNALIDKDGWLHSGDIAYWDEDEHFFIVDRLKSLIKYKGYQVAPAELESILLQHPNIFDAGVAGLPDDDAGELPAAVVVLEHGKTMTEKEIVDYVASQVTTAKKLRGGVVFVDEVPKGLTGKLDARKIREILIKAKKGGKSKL
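Biochemical qHTS of compounds, final roughly 60 µM downward over six points, against 10 nM purified firefly luciferase using Km concentrations of substrates (10 uM D-luciferin, 10 uM ATP) in Tris acetate pH 7.5 buffer; luminescence output.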
NPC1 prom act: qHTS Assay for NPC1 Promoter Activators; 320,000 tested, 2.4% active; Huh7 NPC1 promoter luciferase reporter, 24 h; Potency, µM (highest dose often 9.22 µM), inactives show at the highest dose activation, hits mostly activators; note: % of control where 0% means no effect; nearly all actives have a fitted effect of over 60% in size
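Readout is luciferase luminescence, reflecting NPC1 promoter activation in stably transfected Huh7 cells after 24 h compound exposure at 37 °C in reduced-serum medium with 10% FBS.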
* = called active by the depositor; ? = inconclusive; . = no result shown; [ ] = dose if it differs, or a comment. Calls come from the whole dose curve; as a rule, active = well fitted curve in the direction sought with a large enough effect; inconclusive = small, poorly fitted or top-dose-only effect, or another doubt; inactive = no such curve, though single readings can be large; an effect the other way counts as inactive or inconclusive. Potency is the fitted concentration of half-maximal effect.

SMILES	SMN2 splice enh	ELG1 genotoxic	Rab9 prom act	KinaseGlo FLuc	FLuc counter	NPC1 prom act
CCOc1ccccc1NC(=O)CN(CCc1ccccc1)S(=O)(=O)c1ccc(C)cc1	-10%	.	.	.	-6%	.
CC(C)c1ccc(NC(=O)c2ccc(CN3CC(=O)N4CCCCC4C3=O)cc2)cc1 (stereo unspecified)	.	.	.	.	11µM*	.
Cc1ccc2nc(Cl)c(/C=C/C(=O)c3ccco3)cc2c1	.	16%	3.5µM*	.	-23%	?
CCN1C(=O)/C(=C\c2ccncc2)SC1=S	.	0%	1%	.	-1%	-1%
Fc1ccc(F)c(C2=NNC(=Nc3ccccc3F)SC2)c1	-22%	?	30%	-17%	12µM*	?
Cc1nc2c(-c3ccc(F)cc3)c(C)nn2c(C)c1CCC(=O)NCc1cccc(Cl)c1	-7%	.	.	.	1%	.
COc1ccc(-c2coc3cc(OC)cc(OC)c3c2=O)cc1	7%	?	?	-4%	15µM*	?
COc1ccccc1/C=C\C(=O)NCC(=O)N/N=C/c1cccc(OC)c1O	.	?	-8%	.	-4%	-24%
COc1ccccc1OCCn1c(=O)sc2ccccc21	-25%	?	-2%[1.84 µM]	-1%	?	0%
OCc1ccccc1OCCOc1ccc(Cl)c2cccnc12	29%	?	25%	0%	19µM*	27%
CCCc1ccc(OC(C)C(=O)Nc2sc3c(c2C(=O)OC)CCCCC3)cc1 (stereo unspecified)	-7%	.	.	.	-14%	.
COc1cccc([C@@H]2Oc3ccc(OC)cc3C[C@H]2OC(=O)N[C@H]2CCCc3ccccc32)c1	-3%	.	.	-1%	.	.
Cc1cc(C)nc(N/N=C/c2ccccc2Cl)n1	.	15%	?	.	?	22%
CCN(CC)c1nn2c(=O)c(C(=O)NCCc3cccc(C)c3)cnc2s1	.	.	.	.	-14%	.
CC(NC(=O)c1ccc(N(C)C)cc1)c1ccc(F)cc1 (stereo unspecified)	6%	0%	2%	0%	-11%	-4%
Cc1ccccc1NC(=O)c1c(NC(=O)c2ccco2)sc2c1CCC(C(C)(C)C)C2 (stereo unspecified)	1%	.	.	.	4%	.
CS(=O)(=O)c1ccccc1-c1nc(-c2cc(C(F)(F)F)cc(C(F)(F)F)c2)no1	1%	2%	2%	1%	1%	-4%
Cc1ccc(C)c(NC(=O)Cn2c(=O)n(Cc3ccco3)c(=O)c3oc4ccccc4c32)c1	.	.	.	.	-6%	.
CCCc1cc2c(OC(=O)CC)c(-c3ccc(C(=O)OCC)o3)c(=O)oc2cc1OC	9%	0%	-6%	2%	24µM*	2%
COc1ccc(NC(c2ccc(F)cc2)c2nnc(-c3ccccc3Cl)o2)cc1Cl (stereo unspecified)	-25%	.	.	.	1%	.
O=C(CSc1nccn1Cc1ccc(F)cc1)NCc1ccc(F)cc1	.	.	.	.	-9%	.
CN(C)/C=C/C(=O)/C=C/c1ccc(Cl)cc1Cl	20µM*	?	1µM*	-3%	12µM*	2.2µM*
O=C(CCCC(=O)OCC(=O)c1ccc(Cl)cc1)NC1CCCCC1	.	3%	4%	.	12µM*	3%
O=c1c(/C=C(\O)c2ccc(F)cc2)nc2ccccc2n1-c1ccccc1	1%	?	?	-2%	?	19%
C=CCN=c1scc(-c2ccco2)n1/N=C/c1ccc(O)c(O)c1O	.	?	?	.	4.8µM*	20%
SMILES	SMN2 splice enh	ELG1 genotoxic	Rab9 prom act	KinaseGlo FLuc	FLuc counter	NPC1 prom act
Cc1nc(N2CCCC2)ncc1C(=O)Nc1ccc(F)cc1F	.	.	.	.	-6%	.
Nc1nc2ccccc2n1C(=O)c1cccs1	11µM*	?	0.79µM*	?	2.7µM*	?
Cc1cccc(NC(=O)CSc2nc3c(c(=O)[nH]2)CN(Cc2ccc4c(c2)OCO4)CC3)c1C	.	.	.	.	2%	.
COC(=O)Nc1nc2ccc(C(=O)c3cccs3)cc2[nH]1	-7%	.	-8%[46.1 µM]	-1%	.	?
COC(=O)c1ccc(NC(=O)c2cc(S(=O)(=O)N3CCc4ccccc43)cn2C)cc1	.	.	.	.	4%	.
CCc1ccc(C2CC(c3ccco3)=NN2S(C)(=O)=O)cc1 (stereo unspecified)	0.5µM*	?	0.32µM*	11µM*	1.3µM*	0.45µM*
O=S(=O)(c1ccc(F)cc1)N(CC(O)Cn1c2ccccc2c2ccccc21)c1ccccc1 (stereo unspecified)	-31%	.	.	.	0%	.
c1ccc(-c2csc(-c3ccncc3)n2)cc1	23%	19%	24%	1%	15µM*	18%
COc1ccc(-c2csc(-n3cccn3)n2)cc1	.	?	1.4µM*	.	3.8µM*	2.5µM*
CC(C)(C)OC(=O)n1cc(/C=N/NC(=O)c2ccco2)c2ccccc21	.	8%	17%	.	9.5µM*	22%
Cc1sc(NC(=O)c2ccc(=O)n(C)n2)nc1-c1ccccc1	11%	0%	12%	-3%	13µM*	1%
C(=N\n1cnnc1)/c1ccc2c(c1)OCCO2	13%	4%	-2%	2%	-17%	1%
COc1c(C(=O)Nc2nccs2)ccc2ccccc12	.	?	?	.	3µM*	1.8µM*
Cc1cccc(/C=C/C(=O)c2ccc(N3CCOCC3)cc2)c1	-29%	9%	0%	0%	21µM*	-3%
O=C(CS(=O)(=O)c1ccc(F)cc1)Nc1nnc(-c2cccs2)o1	.	-5%	1%	.	3%	1%
Cc1ccc(S(=O)(=O)Nc2cccc(-c3cn4ccsc4n3)c2)cc1	?	-6%	-9%	1%	?	-16%
CCc1ccc(NC2=NCC(c3ccccc3)S2)cc1 (stereo unspecified)	14µM*	?	?	1%	7.6µM*	?
CCOc1ccc(C=Nc2cccc3ncccc23)cc1	-2%	0%	2%	-1%	21µM*	-1%
COc1ccc(/C(C)=N/Nc2nccnc2Cl)cc1	.	?	1.8µM*	.	7.6µM*	?
O=C(O[C@@H]1Cc2c(O)cc(O)cc2OC1c1ccc(O)c(O)c1)c1cc(O)c(O)c(O)c1 (stereo partly specified)	3%	.	.	-1%	.	.
O=C(OCc1nc(-c2ccccc2Cl)no1)c1ccco1	.	1%	0%	.	12µM*	1%
COc1ccc(-c2noc(CCc3ccccc3)n2)cc1	23%	?	?	1%	15µM*	?
CN(C)CCNC(=O)c1ccc(Cn2c(SCc3ccc(F)cc3)nc3cccnc32)cc1	.	.	.	.	6µM*	.
CCOC(=O)c1nn(-c2ccc(C)cc2)c(=O)cc1OCC(=O)Nc1cccc(C)c1	.	0%	-6%	.	-1%	2%
Cc1ccc(N=C2CCCN2Cc2ccccc2)c(C#N)c1	-3%	-1%	13%	3%	24µM*	3%
